Values joined by “and” are separate entries in the source; they are usually repeats but may differ in a detail not shown here. Equal values may be shown once. Inconclusive results are not listed. Active and inactive are the calls of the source. How the source made its calls, unless noted: active means hit-call score of the fitted dose curve at least 0.9, where 1 is the maximum; inconclusive means response in the unintended direction; inactive means score below 0.9.
How the values were obtained:
[1] = read-out: xenobiotic metabolism (CYP1A2), CYP1A2 (gene 1544); test: CLD_CYP1A2_24hr: CellzDirect (CLD) Gene Expression Assay for xenobiotic metabolism (CYP1A2) at 24 hours (AID 2283683)
Outline: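 CYP1A2 mRNA induction measured by quantitative nuclease protection (chemiluminescent) in human primary hepatocytes 24 h after multi-concentration chemical dosing with daily fresh solutions. DMSO (0.2%) baseline; positive-direction fitting; morphology-based cytotoxicity noted.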

[2] = read-out: ABC Transporter (ABCB1), ABCB1 (gene 5243); test: CLD_ABCB1_24hr: CellzDirect (CLD) Gene Expression Assay for ABC Transporter (ABCB1) at 24 hours (AID 2283684);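 on AC50: potency for increase in ABCB1 mRNA relative to DMSO vehicle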
Outline: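 ABCB1 mRNA induction versus 0.2% DMSO vehicle was read by qNPA chemiluminescence at 24 h. Cultured human hepatocytes from two donor preparations received daily fresh dosing, and phase-contrast cytotoxicity calls were annotated alongside the data.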

[3] = read-out: sulfotransferase (SULT2A), SULT2A1 (gene 6822); test: CLD_SULT2A_24hr: CellzDirect (CLD) Gene Expression Assay for sulfotransferase (SULT2A) at 24 hours (AID 2283694);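 on AC50: potency for increased SULT2A1 mRNA level as induction over DMSO baseline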
Outline: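 mRNA is measured by qNPA: probe hybridisation, S1 nuclease digestion, chemiluminescence, in lysates from human primary hepatocytes harvested 24 h after daily dosing. Vehicle was 0.2% DMSO. Phase-contrast microscopy flagged cytotoxicity (yes/no).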

[4] = read-out: Cytochrome P450 2B6 (Homo sapiens) (UniProt P20813); test: CLD_CYP2B6_48hr: CellzDirect (CLD) Gene Expression Assay for xenobiotic metabolism (CYP2B6) at 48 hours (AID 2283699);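 further: actives raise transcript level above DMSO so potency reflects induction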
Outline: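 CYP2B6 transcript induction, read by quantitative nuclease protection (S1 digestion, chemiluminescent detection) 48 h after dosing, is fitted upward against 0.2% DMSO. Cultured human liver primary cells, two donor preparations, received fresh chemical daily over multiple concentrations.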

[5] = read-out: xenobiotic metabolism (CYP1A1), CYP1A1 (gene 1543); test: CLD_CYP1A1_48hr: CellzDirect (CLD) Gene Expression Assay for xenobiotic metabolism (CYP1A1) at 48 hours (AID 2283705)
Outline: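 CYP1A1 transcript measured by quantitative nuclease protection (chemiluminescent) 48 h after two daily treatments of human hepatocyte cultures, versus 0.2% DMSO. Morphology-based cytotoxicity flags accompany data; two donor preparations used.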

[6] = read-out: glucuronosyltransferase (UGT1A1), UGT1A1 (gene 54658); test: CLD_UGT1A1_48hr: CellzDirect (CLD) Gene Expression Assay for glucuronosyltransferase (UGT1A1) at 48 hours (AID 2283709);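 further: actives increase expression relative to DMSO so potency refers to induction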
Outline: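 Quantitative nuclease protection assay (chemiluminescent) for UGT1A1 mRNA at 48 h in human hepatocyte cultures from two donors, redosed daily with fresh solutions. Induction fitted relative to 0.2% DMSO; phase-contrast morphology annotated cytotoxicity.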

[7] = CEETOX_H295R_MTT_cell_viability: Viability Assessment in the CeeTox HT-H295R MTT Assay (AID 2283718; active means hit-call score of the fitted dose curve at least 0.9, where 1 is the maximum; inactive means score below 0.9)
Outline: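 Human H295R adrenal cells, prestimulated 48 h with 10 uM forskolin, were exposed 48 h to chemicals in 0.1% DMSO. Viability was measured in the same wells by MTT (0.5 mg/ml, 4 h, 37 C), absorbance 570/650 nm, as percent of controls.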

[8] = Tanguay_ZF_120hpf_ActivityScore_legacy: (Legacy) Oregon State University Tanguay Lab 120 Hour Post-fertilization zebrafish Assay Score for Activity (AID 2283742);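 on AC50: dechorionated Tropical 5D wild-type zebrafish embryos held singly per well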
Outline: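 Dechorionated 5D embryos, one per well, static exposure 6–120 hpf, 28C, sealed and dark; final DMSO 0.64% (vol/vol). Brightfield binary scoring of mortality plus 18 endpoints; gain-of-signal fit versus DMSO baseline.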

[9] = read-out: alkyl and aryl transferase (GSTA2), GSTA2 (gene 2939); test: CLD_GSTA2_24hr: CellzDirect (CLD) Gene Expression Assay for alkyl and aryl transferase (GSTA2) at 24 hours (AID 2283693)
Outline: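 GSTA2 transcript levels were quantified by quantitative nuclease protection assay in primary human hepatocytes 24 h after daily dosing with fresh solutions at multiple concentrations; 0.2% DMSO vehicle as baseline, cytotoxicity flagged morphologically.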

[10] = CLD_ACTIN_48hr: CellzDirect (CLD) Gene Expression Assay for Baseline Control (Actin) at 48 hours (AID 2283702)
Outline: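 Background-control actin mRNA read by qNPA chemiluminescence at 48 h. Human hepatocyte cultures from two donors received fresh multi-concentration chemical doses daily for two days; 0.2% DMSO served as vehicle baseline.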

[11] = read-out: Glyceraldehyde-3-phosphate dehydrogenase (Homo sapiens) (UniProt P04406); test: CLD_GAPDH_48hr: CellzDirect (CLD) Gene Expression Assay for Baseline Control (Glyceraldehyde 3-phosphate dehydrogenase) at 48 hours (AID 2283706);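 further: active means higher GAPDH mRNA than DMSO vehicle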
Outline: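 GAPDH baseline-control readout: qNPA chemiluminescent mRNA quantitation in human liver primary cells 48 h after daily dosing on two consecutive days, vehicle 0.2% DMSO; gain of signal fitted against DMSO, cytotoxicity flagged by phase-contrast morphology.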

[12] = read-out: alkyl and aryl transferase (GSTA2), GSTA2 (gene 2939); test: CLD_GSTA2_48hr: CellzDirect (CLD) Gene Expression Assay for alkyl and aryl transferase (GSTA2) at 48 hours (AID 2283708);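 further: active means mRNA induction above DMSO vehicle baseline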
Outline: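 GSTA2 mRNA quantified by qNPA chemiluminescence in human primary hepatocyte lysates after 48 h of daily fresh chemical dosing. Increases fitted against 0.2% DMSO vehicle baseline; cytotoxicity from morphology annotated yes/no.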

[13] = read-out: Cytochrome P450 3A4 (Homo sapiens) (UniProt P08684); test: CLD_CYP3A4_48hr: CellzDirect (CLD) Gene Expression Assay for xenobiotic metabolism (CYP3A4) at 48 hours (AID 2283698)
Outline: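 CYP3A4 induction read by qNPA chemiluminescence after 48 h, with fresh dosing solutions on consecutive days, in cultured human hepatocytes (two donors). Vehicle 0.2% DMSO as baseline; microscopy-based cytotoxicity annotated yes/no alongside data.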

[14] = STM_H9_CystineISnorm_perc: Stemina devTOX quickPredict H9 human embryonic stem cell (hESC)-based Assay for Cystine (CYSS) Metabolite Biomarker, Normalized (AID 2283713; active means hit-call score of the fitted dose curve at least 0.9, where 1 is the maximum; inactive means score below 0.9)
Outline: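 Cells are held undifferentiated and treated for 72h, receiving fresh medium with compound every 24h. Cystine secreted during the final day is quantified by UPLC-HRMS against a labeled spike-in, then expressed relative to the DMSO vehicle median.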

[15] = STM_H9_OrnCyssISnorm_ratio: Stemina devTOX quickPredict H9 human embryonic stem cell (hESC)-based Assay for Ornithine (ORN):Cystine (CYSS) Ratio (AID 2283714)
Outline: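 UPLC-HRMS of spent media: ORN/CYSS ratio of internal-standard-normalized percentages, DMSO (0.1%) baseline. Pluripotent H9 hESCs, 72h exposure, daily re-dosing with fresh media; last 24h media collected.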

[16] = read-out: Glyceraldehyde-3-phosphate dehydrogenase (Homo sapiens) (UniProt P04406); test: CLD_GAPDH_24hr: CellzDirect (CLD) Gene Expression Assay for Baseline Control (Glyceraldehyde 3-phosphate dehydrogenase) at 24 hours (AID 2283692)
Outline: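 GAPDH baseline-control readout: qNPA chemiluminescent mRNA signal in human primary hepatocytes harvested 24 h after daily dosing, normalised to 0.2% DMSO with positive fitting direction; cytotoxicity annotated by phase-contrast morphology.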

[17] = read-out: organic anion transporter (SLCO1B1), SLCO1B1 (gene 10599); test: CLD_SLCO1B1_48hr: CellzDirect (CLD) Gene Expression Assay for organic anion transporter (SLCO1B1) at 48 hours (AID 2283707)
Outline: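 SLCO1B1 transcript quantified by qNPA with chemiluminescent readout after 48 h of once-daily chemical exposure. Cultured human primary hepatocytes came from two donors, with 0.2% DMSO vehicle; positive-direction fitting against DMSO, cytotoxicity flagged by morphology.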

[18] = read-out: xenobiotic metabolism (CYP1A2), CYP1A2 (gene 1544); test: CLD_CYP1A2_48hr: CellzDirect (CLD) Gene Expression Assay for xenobiotic metabolism (CYP1A2) at 48 hours (AID 2283703)
Outline: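 Cytotoxicity was flagged yes/no from morphology, while CYP1A2 transcript induction was detected by qNPA chemiluminescence after a 48-hour exposure. Human primary hepatocyte cultures from separate donors received fresh dosing solutions daily over two days, with 0.2% DMSO as vehicle and baseline.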

Measured: AC50

Glyceraldehyde-3-phosphate dehydrogenase (Homo sapiens), sequence (P04406 whole entry, looked up): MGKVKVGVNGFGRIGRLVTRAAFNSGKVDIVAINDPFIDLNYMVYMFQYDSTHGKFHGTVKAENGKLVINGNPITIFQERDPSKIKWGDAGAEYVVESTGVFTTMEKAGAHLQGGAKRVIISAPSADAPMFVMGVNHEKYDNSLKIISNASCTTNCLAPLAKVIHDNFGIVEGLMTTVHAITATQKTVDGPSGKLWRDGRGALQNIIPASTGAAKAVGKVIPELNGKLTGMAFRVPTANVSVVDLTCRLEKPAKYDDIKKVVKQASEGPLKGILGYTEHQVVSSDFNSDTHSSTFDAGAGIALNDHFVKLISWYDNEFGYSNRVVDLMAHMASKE
Cytochrome P450 3A4 (Homo sapiens), sequence (P08684 whole entry, looked up): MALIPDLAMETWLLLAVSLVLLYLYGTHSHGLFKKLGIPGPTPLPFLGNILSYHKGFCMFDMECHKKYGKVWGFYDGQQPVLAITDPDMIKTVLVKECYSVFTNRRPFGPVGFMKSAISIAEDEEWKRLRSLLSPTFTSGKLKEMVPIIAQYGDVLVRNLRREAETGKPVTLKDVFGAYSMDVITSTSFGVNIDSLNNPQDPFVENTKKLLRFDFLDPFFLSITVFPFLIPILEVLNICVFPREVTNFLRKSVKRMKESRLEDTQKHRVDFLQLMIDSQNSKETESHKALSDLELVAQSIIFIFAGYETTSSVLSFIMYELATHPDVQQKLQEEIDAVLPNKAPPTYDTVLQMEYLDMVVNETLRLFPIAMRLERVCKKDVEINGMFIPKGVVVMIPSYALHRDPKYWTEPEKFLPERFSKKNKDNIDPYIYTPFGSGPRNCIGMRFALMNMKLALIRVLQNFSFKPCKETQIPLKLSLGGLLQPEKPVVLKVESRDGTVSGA

COc1nn(CSP(=S)(OC)OC)c(=O)s1
active: [1] 3.12 µM | [4] 0.655 µM | [5] 11.2 µM
inactive: [2] | [3] | [6] | [7] | [8]

CC[C@H](C)[C@H]1O[C@]2(C=C[C@@H]1C)C[C@@H]1C[C@@H](C/C=C(\C)[C@@H](O[C@H]3C[C@H](OC)[C@@H](O[C@H]4C[C@H](OC)[C@@H](O)[C@H](C)O4)[C@H](C)O3)[C@@H](C)/C=C/C=C3\CO[C@@H]4[C@H](O)C(C)=C[C@@H](C(=O)O1)[C@]34O)O2 (tested in a mixture with another compound)
active: [2] 5.84 µM | [3] 12.3 µM | [8] 8.55 µM
inactive: [1] | [9] | [10] | [5] | [11] | [12] | [7]

CC1(c2ccc(Oc3ccccc3)cc2)OC(=O)N(Nc2ccccc2)C1=O (stereo not drawn)
active: [5] 3.38 µM | [14] 2.42 µM | [15] 3.15 µM
inactive: [1] | [9] | [13] | [10] | [11] | [12] | [8]

Oc1ccc(Cl)cc1Cc1ccccc1
inactive: [16] | [9] | [4] | [11] | [17] | [12] | [14] | [15] | [7]
active: [8] 37.1 µM and 23.4 µM and 22.3 µM

CC1(C)C(C=C(Cl)Cl)C1C(=O)OC(C#N)c1ccc(F)c(Oc2ccccc2)c1 (stereo not drawn)
inactive: [1] | [2] | [5] | [12] | [14] | [7] | [8]
active: [13] 6.91 µM | [4] 7.55 µM

CCCN(CCC)c1c([N+](=O)[O-])cc(C(F)(F)F)cc1[N+](=O)[O-]
active: [1] 5.03 µM | [13] 8.57 µM | [4] 1.37 µM | [5] 15.3 µM
inactive: [2] | [9] | [3] | [12] | [7] | [8]

CCc1ccc(C(=O)NN(C(=O)c2cc(C)cc(C)c2)C(C)(C)C)cc1
active: [1] 20 µM | [13] 2.15 µM | [4] 2.18 µM | [18] 5.55 µM | [6] 3.53 µM
inactive: [2] | [3] | [5] | [17] | [7] | [8]

— PubChem BioAssay (EPA / NIEHS)
